# Assay results reported in the supplement of paper PMC6555819.
# Columns and labels:
# Assay in all cases: PBM binding z-score (relative to random genomic background probes); higher = stronger binding; sequences stand for … in GC…GCGATTGACAGCGTAGAATGAAGG
# [1] = system: FXR:RXRa (NR concentration 270 nM, RXRa partner concentration 90 nM)
# Procedure, shortened: (§1)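 Probes were double-stranded and carried 34-nt variable regions with direct-repeat seeds, single-nucleotide variants, half-site ablations and random human genomic background sequences, printed on custom Agilent 4×180K protein-binding microarrays. Arrays were incubated 1 h with ligand-free nuclear receptor dimers in PBS pH 7.4, 2% milk, 0.02% Triton X-100, 1 mM DTT, 0.2 mg/mL BSA and 0.4 mg/ml salmon testes DNA. Antibodies against each partner (one per run) detected binding, and scanned fluorescence was regression-normalized. Binding z-scores use the random background probes as reference.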
# [2] = system: LXRa:RXRa (NR concentration 270 nM, RXRa partner concentration 90 nM)
# Procedure, shortened: as §1
# [3] = system: LXRa homodimer (NR concentration 270 nM)
# Procedure, shortened: as §1
# [4] = system: LXRb:RXRa (NR concentration 270 nM, RXRa partner concentration 90 nM)
# Procedure, shortened: as §1
# [5] = system: LXRb homodimer (NR concentration 270 nM)
# Procedure, shortened: as §1
# [6] = system: PPARa:RXRa (NR concentration 270 nM, RXRa partner concentration 90 nM)
# Procedure, shortened: as §1
# [7] = system: PPARg:RXRa (NR concentration 180 nM, RXRa partner concentration 90 nM)
# Procedure, shortened: as §1
# [8] = system: PPARg:RXRa 270nM:90nM, anti-RXR (NR concentration 270 nM, RXRa partner concentration 90 nM)
# Procedure, shortened: as §1
# [9] = system: PPARg:RXRa 30nM:10nM, anti-RXR (NR concentration 30 nM, RXRa partner concentration 10 nM)
# Procedure, shortened: as §1
# [10] = system: PPARg:RXRa 90nM:30nM, anti-RXR (NR concentration 90 nM, RXRa partner concentration 30 nM)
# Procedure, shortened: as §1
# [11] = system: PPARg:RXRa DBDmut IVT, anti-RXR (DBD mutation: RXRa K156A/R161A, NR concentration 270 nM, RXRa partner concentration 90 nM)
# Procedure, shortened: as §1
# [12] = system: PPARg:RXRa IVT, anti-PPARg (NR concentration 270 nM, RXRa partner concentration 90 nM)
# Procedure, shortened: as §1
# [13] = system: PPARg DBDmut:RXRa IVT, anti-PPARg (DBD mutation: PPARg1 K132A/R137A, NR concentration 270 nM, RXRa partner concentration 90 nM)
# Procedure, shortened: as §1
# [14] = system: PPARg DBDmut IVT, anti-PPARg (DBD mutation: PPARg1 K132A/R137A, NR concentration 270 nM)
# Procedure, shortened: as §1
# [15] = system: PPARg homodimer (NR concentration 180 nM)
# Procedure, shortened: as §1
# [16] = system: PXR:RXRa (NR concentration 270 nM, RXRa partner concentration 90 nM)
# Procedure, shortened: as §1
# [17] = system: PXR homodimer (NR concentration 270 nM)
# Procedure, shortened: as §1
# [18] = system: RARa:RXR (NR concentration 270 nM, RXRa partner concentration 90 nM)
# Procedure, shortened: as §1
# [19] = system: RARa homodimer (NR concentration 270 nM)
# Procedure, shortened: as §1
# [20] = system: RARb:RXRa (NR concentration 270 nM, RXRa partner concentration 90 nM)
# Procedure, shortened: as §1
sequence,measurement,setting,value
ACTAGCAGGCCAAGTTTGCGTCACTCAAACAAAG,PBM binding z-score,[1],-0.42
same,PBM binding z-score,[2],-0.547
same,PBM binding z-score,[3],-0.38
same,PBM binding z-score,[4],-0.386
same,PBM binding z-score,[5],-0.402
same,PBM binding z-score,[6],-0.395
same,PBM binding z-score,[7],-0.346
same,PBM binding z-score,[8],-0.378
same,PBM binding z-score,[9],-0.74
same,PBM binding z-score,[10],-0.227
same,PBM binding z-score,[11],0.769
same,PBM binding z-score,[12],0.225
same,PBM binding z-score,[13],0.102
same,PBM binding z-score,[14],-0.27
same,PBM binding z-score,[15],-0.265
same,PBM binding z-score,[16],-0.294
same,PBM binding z-score,[17],-0.479
same,PBM binding z-score,[18],-0.264
same,PBM binding z-score,[19],-0.243
same,PBM binding z-score,[20],0.486
CAAACTAGGTCAAGGTCAAAGTTGGTTTGTGCCA,PBM binding z-score,[1],7
same,PBM binding z-score,[2],5.55
same,PBM binding z-score,[3],4.19
same,PBM binding z-score,[4],4.77
same,PBM binding z-score,[5],1.48
same,PBM binding z-score,[6],6.04
same,PBM binding z-score,[7],9.87
same,PBM binding z-score,[8],7.82
same,PBM binding z-score,[9],6.98
same,PBM binding z-score,[10],8.52
same,PBM binding z-score,[11],8.46
same,PBM binding z-score,[12],8.73
same,PBM binding z-score,[13],4.69
same,PBM binding z-score,[14],4.12
same,PBM binding z-score,[15],4.93
same,PBM binding z-score,[16],5.28
same,PBM binding z-score,[17],2.75
same,PBM binding z-score,[18],5.45
same,PBM binding z-score,[19],1.94
same,PBM binding z-score,[20],5.19
CCTATCAGGCCAATCTGGGTCACTCAAGGCTTGA,PBM binding z-score,[1],0.68
same,PBM binding z-score,[2],1.71
same,PBM binding z-score,[3],-0.155
same,PBM binding z-score,[4],1.02
same,PBM binding z-score,[5],0.106
same,PBM binding z-score,[6],3.29
same,PBM binding z-score,[7],2.26
same,PBM binding z-score,[8],2.47
same,PBM binding z-score,[9],0.43
same,PBM binding z-score,[10],1.76
same,PBM binding z-score,[11],4.25
same,PBM binding z-score,[12],5.29
same,PBM binding z-score,[13],0.637
same,PBM binding z-score,[14],-0.095
same,PBM binding z-score,[15],1.45
same,PBM binding z-score,[16],1.27
same,PBM binding z-score,[17],-0.29
same,PBM binding z-score,[18],2.62
same,PBM binding z-score,[19],0.00198
same,PBM binding z-score,[20],1.75
TCTTGTAGATCAAAGGTTAAGGAAGCCGAAGCCT,PBM binding z-score,[1],1.76
same,PBM binding z-score,[2],1.94
same,PBM binding z-score,[3],0.12
same,PBM binding z-score,[4],1.9
same,PBM binding z-score,[5],-0.272
same,PBM binding z-score,[6],4.8
same,PBM binding z-score,[7],7.91
same,PBM binding z-score,[8],7.99
same,PBM binding z-score,[9],7.63
same,PBM binding z-score,[10],8.41
same,PBM binding z-score,[11],2.14
same,PBM binding z-score,[12],3.75
same,PBM binding z-score,[13],1.3
same,PBM binding z-score,[14],0.543
same,PBM binding z-score,[15],1.02
same,PBM binding z-score,[16],2.01
same,PBM binding z-score,[17],-0.532
same,PBM binding z-score,[18],2.9
same,PBM binding z-score,[19],0.593
same,PBM binding z-score,[20],2.11
CGTCCAAGGTCAGCAGGGCAGTGAAAGCGACGTG,PBM binding z-score,[1],5.27
same,PBM binding z-score,[2],3.24
same,PBM binding z-score,[3],-0.203
same,PBM binding z-score,[4],2.34
same,PBM binding z-score,[5],-0.623
same,PBM binding z-score,[6],4.47
same,PBM binding z-score,[7],3.08
same,PBM binding z-score,[8],3.74
same,PBM binding z-score,[9],0.535
same,PBM binding z-score,[10],2.52
same,PBM binding z-score,[11],2.44
same,PBM binding z-score,[12],3.13
same,PBM binding z-score,[13],-0.138
same,PBM binding z-score,[14],-1.04
same,PBM binding z-score,[15],1.69
same,PBM binding z-score,[16],2.25
same,PBM binding z-score,[17],0.00417
same,PBM binding z-score,[18],3.12
same,PBM binding z-score,[19],0.417
same,PBM binding z-score,[20],5.17
TGAATGAGGTTAAAGATCACGGAACGTGGCGTCG,PBM binding z-score,[1],3.68
same,PBM binding z-score,[2],2.87
same,PBM binding z-score,[3],-0.664
same,PBM binding z-score,[4],2.2
same,PBM binding z-score,[5],0.233
same,PBM binding z-score,[6],5.33
same,PBM binding z-score,[7],7.54
same,PBM binding z-score,[8],7.16
same,PBM binding z-score,[9],6.14
same,PBM binding z-score,[10],7.59
same,PBM binding z-score,[11],2.31
same,PBM binding z-score,[12],3.53
same,PBM binding z-score,[13],0.896
same,PBM binding z-score,[14],0.358
same,PBM binding z-score,[15],0.7
same,PBM binding z-score,[16],2.94
same,PBM binding z-score,[17],-0.299
same,PBM binding z-score,[18],4.67
same,PBM binding z-score,[19],0.0716
same,PBM binding z-score,[20],2.18
CAAACTAGGTCAAGAGGTCAAGGTCCGCTTCCCG,PBM binding z-score,[1],6.64
same,PBM binding z-score,[2],6.02
same,PBM binding z-score,[3],4.56
same,PBM binding z-score,[4],4.63
same,PBM binding z-score,[5],1.32
same,PBM binding z-score,[6],6.41
same,PBM binding z-score,[7],9.76
same,PBM binding z-score,[8],8.19
same,PBM binding z-score,[9],6.69
same,PBM binding z-score,[10],8.28
same,PBM binding z-score,[11],8.52
same,PBM binding z-score,[12],8.45
same,PBM binding z-score,[13],0.83
same,PBM binding z-score,[14],-0.359
same,PBM binding z-score,[15],5.33
same,PBM binding z-score,[16],5.88
same,PBM binding z-score,[17],1.72
same,PBM binding z-score,[18],7.29
same,PBM binding z-score,[19],2.29
same,PBM binding z-score,[20],5.54
